Screen size: about 96,000 compounds; about 19,000 (20%) were called active.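 How the source made its calls: active means blocking of liver enzyme CYP2C9 beyond about 50% at 5 µM (limit read from the data); inactive means the rest.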 Not all results are given here.

The target in the test is Cytochrome P450 2C9 (Homo sapiens) (UniProt P11712). Put plainly: blockers of cytochrome P450 2C9 activity – biochemical, luminescence, ADME assay, primary screen (AID 777). The conditions noted are these: CYP2C9 Supersomes, luciferin-H conversion, at 5 µM, active compounds read high.
Cytochrome P450 2C9 (Homo sapiens), sequence (P11712 whole entry, looked up): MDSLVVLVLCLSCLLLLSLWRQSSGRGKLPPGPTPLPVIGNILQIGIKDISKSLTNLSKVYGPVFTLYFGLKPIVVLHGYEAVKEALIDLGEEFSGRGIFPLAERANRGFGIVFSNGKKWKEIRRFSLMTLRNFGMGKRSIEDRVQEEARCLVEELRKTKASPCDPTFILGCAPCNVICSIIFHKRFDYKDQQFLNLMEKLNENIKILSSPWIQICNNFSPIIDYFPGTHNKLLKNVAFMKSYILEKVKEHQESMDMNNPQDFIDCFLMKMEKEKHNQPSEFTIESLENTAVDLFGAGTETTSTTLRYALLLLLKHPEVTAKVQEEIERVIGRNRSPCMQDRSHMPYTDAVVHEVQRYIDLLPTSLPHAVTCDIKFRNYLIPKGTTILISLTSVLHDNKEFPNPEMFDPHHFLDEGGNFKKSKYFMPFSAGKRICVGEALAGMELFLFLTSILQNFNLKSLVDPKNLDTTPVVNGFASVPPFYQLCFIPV
For `COC(=O)c1ccc(NC(=O)Nc2ccc(C)cc2)cc1`, the inhibition was 34.6% (inactive).

For `CCOC(=O)CNC(=O)c1nn(-c2cccc(OC)c2)c(=O)c2ccccc12`, the inhibition was 29.6% (inactive).

On to `O=C(Nc1ccccc1C(F)(F)F)c1cc(-c2ccc(O)cc2)on1`, for which the inhibition was -234% (inactive).

On to `O=C(Oc1ccccc1)Oc1ccc2c(c1)oc(=O)c1ccccc12`, for which the inhibition is -55.2% (inactive).

Regarding `COc1ccc(C)cc1NC(=O)CCS(=O)(=O)c1cccc2nonc12`, the inhibition was 34.9% (inactive).

Turning to `CCOc1ccc(C(C)C)cc1S(=O)(=O)n1nc(C)cc1C`, the inhibition was 91.3% (active).

Turning to `Cc1ccc(C2(c3ccc(C)cc3)NC(=O)N(Cc3c(C)noc3C)C2=O)cc1`, the inhibition was 60.8% (active).

Turning to `COC(=O)c1ccc(CN(c2ccccc2OC)S(=O)(=O)c2cccs2)o1`, the inhibition was 94.6% (active).

With `Cc1ccc(C2CC2C(=O)NN)cc1` (stereo unspecified), the inhibition was 15.8% (inactive).

As to `O=C1CSC(=O)N1CCOCCN1C(=O)CSC1=O`, the inhibition was 7.2% (inactive).

For `Cc1cccc(NC(=O)c2ccc(OCC(=O)NCc3ccccc3)cc2)c1C`, the inhibition was -9.9% (inactive).

With `CCOc1ccc(CCNC(=O)C(CC)n2nc(C)n3c(cc4sccc43)c2=O)cc1OCC` (stereo unspecified), the inhibition was 51.6% (active).

As for `COc1ccc(C2C=C(c3ccc(Br)cc3)Nc3nc(NS(C)(=O)=O)nn32)cc1` (stereo unspecified), the inhibition was -11.7% (inactive).

Turning to `COc1ccccc1NC(=O)CSc1nc2sc(C)c(C)c2c(=O)n1Cc1ccco1`, the inhibition is 93.8% (active).

For the molecule `CC(C)CNC(=O)COC(=O)/C=C/c1ccccc1[N+](=O)[O-]`, the inhibition was -41.6% (inactive).

For the molecule `CCSc1nnc(NC(=O)Cc2ccccc2OC)s1`, the inhibition is 42.4% (inactive).

In the case of `CCCC1C(c2ccccc2)C(C#N)(C#N)C2(C#N)CC1(N)NC2=O` (stereo unspecified), the inhibition is 4.8% (inactive).

With `COc1cccc(NC(=O)C2c3cc(OC)c(OC)cc3C(=O)N(C)C2c2cccnc2)c1` (stereo unspecified), the inhibition was 30.6% (inactive).

As for `Cc1cc(NC(=O)Cn2nc(C(F)(F)F)c3c2CCCC3)no1`, the inhibition was 14.9% (inactive).

`CCOc1cc(-c2cc(-c3ccc(OC)cc3)nc(N)c2C#N)ccc1O`: the inhibition was 47.2% (inactive).

With `COc1ccc(OC)c(C(=O)c2ccc(C(=O)O)cc2)c1`, the inhibition is 9.5% (inactive).

Turning to `Cc1ccc(/C=N/NC(=O)Cn2nc(C)c(Br)c2C)o1`, the inhibition was 23.7% (inactive).

Regarding `NC(=O)CSC1=Nc2ccccc2C2=NC(CCC(=O)NCc3ccc(F)cc3)C(=O)N12` (stereo unspecified), the inhibition was 16.8% (inactive).

On to `CC(C)C(=O)Nc1cccc(NC(=S)NC(=O)C(c2ccccc2)c2ccccc2)c1`, for which the inhibition is 98.8% (active).

As to `Cc1c(NC(=O)/C=C/C(=O)O)cccc1[N+](=O)[O-]`, the inhibition is -2.8% (inactive).

Turning to `N#Cc1ccc(CSc2nnc(-c3ccccn3)n2-c2ccc(Cl)cc2)cc1`, the inhibition was 7.5% (inactive).

Regarding `COC(=O)C1C(=O)c2c([nH]c(C(=O)OCCSC)c2C)CC1C` (stereo unspecified), the inhibition is 32.8% (inactive).

In the case of `Cc1ccccc1N1CC(c2nc3ccccc3[nH]2)CC1=O` (stereo unspecified), the inhibition is 29.8% (inactive).

For the molecule `Cc1cc(C(F)(F)F)n2ncc(-c3ccccc3)c2n1`, the inhibition was 0.4% (inactive).

For `COCCN1Cc2cccc(C(=O)Nc3ccccc3OC)c2C1=O`, the inhibition was 34.5% (inactive).

For the molecule `O=C(c1ccc(Cl)cc1)c1cnc(Nc2ccccc2)s1`, the inhibition was 21.7% (inactive).

Regarding `O=C(CN1CCN(C2CCCCC2)CC1)Nc1ccccc1N1CCCCC1`, the inhibition was -1.6% (inactive).

Turning to `O=C1c2ccccc2C(=O)N1Cc1cc(-c2ccccc2Cl)no1`, the inhibition was -135% (inactive).

As to `Cc1ccc(SCC2=NNC(=O)C2)cc1`, the inhibition is -7.3% (inactive).

`Cc1ccc(Cn2nnc3c(=O)n(CC(=O)N4CCCCC4)cnc32)cc1`: the inhibition was -4.1% (inactive).

With `Cn1c(=O)c2[nH]c(NCC3CCCO3)nc2n(-c2ccccc2)c1=O` (stereo unspecified), the inhibition was 10.1% (inactive).

Take `COc1cc(N2CCCC2)c(OC)cc1/C=C(/C#N)c1cccc(Br)c1`: the inhibition is 67.5% (active).

`CCCS(=O)(=O)N1CCCC(C(=O)N2CCN(c3ccccc3)CC2)C1` (stereo unspecified): the inhibition is -1.6% (inactive).

`COC(=O)C(C)C1Sc2ccccc2NC1=O` (stereo unspecified): the inhibition is 2.8% (inactive).

In the case of `CC(=O)c1cn(CCCCCCCCCCn2cc(C(C)=O)c(=O)[nH]c2=O)c(=O)[nH]c1=O`, the inhibition is 3.4% (inactive).

As to `COc1ccc(-n2c(SCC(=O)Nc3ccc4c(c3)OCO4)nnc2C(C)N2CCCCC2)cc1` (stereo unspecified), the inhibition was 20.2% (inactive).

With `COc1ccc(-c2nc(-c3ccccc3)no2)c(OC)c1`, the inhibition is -7% (inactive).

For the molecule `CSCCC(NC(=O)C1CCC(C)CC1)C(=O)NCc1ccco1` (stereo unspecified), the inhibition was 10.7% (inactive).

Turning to `Cc1nc2ccc(S(=O)(=O)NC(C(=O)N3CCCCCC3)C(C)C)cc2s1` (stereo unspecified), the inhibition is 26.6% (inactive).

For `CC(=O)Nc1ccccc1OC(=O)N1CCOCC1`, the inhibition was -0.1% (inactive).

Regarding `CCS(=O)(=O)N1CCC(C(=O)N2CCN(c3ccccc3)CC2)CC1`, the inhibition is 9.9% (inactive).

For `CSCCC1NC2(C(=O)Nc3ccc(Cl)cc32)[C@@H]2C(=O)N(C3CCCC3)C(=O)[C@H]12` (stereo partly specified), the inhibition was 76.1% (active).

On to `C=C(C)C(=O)Nc1cccc(C(C)=O)c1`, for which the inhibition was 1.4% (inactive).

For the molecule `Cc1ccc(NC(=S)N/N=C2/CCCc3c(C)cc(C)cc32)cc1`, the inhibition is 59.7% (active).

`CCOc1ccccc1C1CC(c2ccc(Cl)cc2)Nc2nc(N)nn21` (stereo unspecified): the inhibition was 51.1% (active).

Regarding `CCN(CC)c1ccc2cc(C(=O)O)c(=O)oc2c1`, the inhibition is -7.5% (inactive).

With `Cc1nc(NC(=O)CN(C)S(=O)(=O)c2ccc(Cl)cc2)sc1C`, the inhibition was 61.3% (active).

For `CNC(=S)N1N=C(c2ccccc2)CC1c1ccc(Br)cc1` (stereo unspecified), the inhibition is 69.6% (active).

In the case of `S=C(NCc1cccs1)Nc1ccc(Cl)cc1`, the inhibition was 53% (active).

For `COc1ccc(/C=C(\NC(=O)c2ccc(OC)c(OC)c2)C(=O)NCCc2c[nH]c3ccccc23)cc1`, the inhibition was 42.3% (inactive).

On to `CCOc1ccc(-c2nc(C)sc2CC(=O)O)cc1`, for which the inhibition is -0.3% (inactive).

Consider `Cc1ccc(Nc2nc(-c3sc(NC(=O)c4ccccc4)nc3C)cs2)cc1`, for which the inhibition was 3.8% (inactive).

Turning to `COc1ccc(N2CCN(Cc3cc(=O)oc4ccc5ccccc5c34)CC2)cc1`, the inhibition was 22.6% (inactive).

Take `CC(=O)N1C(=O)C2(Nc3ccccc3N2)c2ccccc21`: the inhibition was 4.4% (inactive).

Consider `COc1ccc2[nH]c(=O)c(CN(CC3CCCO3)C(=O)Nc3ccccc3)cc2c1` (stereo unspecified), for which the inhibition was 19.4% (inactive).

Regarding `O=C(Nc1cc(=O)[nH]c2ncnn12)c1ccccc1Cl`, the inhibition was 5.6% (inactive).

The inhibition is the change of the read-out against control, counted positive when it falls.

Values taken from PubChem BioAssay AID777 (Sanford-Burnham Center for Chemical Genomics, 2007).
